Reference: PubChem BioAssay (NCI)
This is part of a sample that, as a whole, favours compounds with a hit. Of some 83,000 tested, about 20% had one in any assay.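 Values shown are percent growth following 48 h exposure of cells in 96-well plates to a single concentration of compound; below 10 was considered active.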 Unmarked numbers belong to inactive results. Calls of active or inactive are those of the source.

Legend:
Assay in all cases: NCI-60 one-dose screen, 48 h (100 = growth as untreated, 0 = no growth, -100 = all killed)
Details in all cases: 10 µM unless noted
[1] = test system: HCT-15 colon
[2] = test system: HT29 colon
[3] = test system: SNB-75 CNS
[4] = test system: SNB-19 CNS
[5] = test system: U251 CNS
[6] = test system: PC-3 prostate
[7] = test system: SK-MEL-5 melanoma
[8] = test system: UACC-62 melanoma
[9] = test system: LOX IMVI melanoma
[10] = test system: SK-MEL-28 melanoma

| SMILES | growth [1] | growth [2] | growth [3] | growth [4] | growth [5] | growth [6] | growth [7] | growth [8] | growth [9] | growth [10] |
| --- | --- | --- | --- | --- | --- | --- | --- | --- | --- | --- |
| Nc1ncc(-c2ccc3ncnc(N4CCc5cc(F)c(Cl)cc54)c3c2)cn1 | 18.2% | 24.1% | -32.2% (active) | 43% | 45% | 10.5% | 29.2% | 22.2% | 9.68% (active) | 40.5% |
| O=C(Cn1cc(-c2ccccc2)nn1)Nc1nc(-c2ccc(Cl)cc2)cs1 | 94.4% | 102% | 103% | 94.7% | 105% | 101% | 94.5% | 76.1% | 101% | 108% |
| COc1ccc(NCc2cn(-c3ccc(C(=O)O)cc3)nc2-c2cc(C(F)(F)F)cc(C(F)(F)F)c2)cc1 | 88.8% | 99.1% | 91.9% | 94.9% | 102% | 93% | 98.8% | 97.3% | 99.5% | 107% |
| CC1(C)CC[C@]2(CN)CC[C@]3(C)C(=CC[C@@H]4[C@@]5(C)CCCNC(C)(C)[C@@H]5CC[C@]43C)[C@H]2C1 | 71.7% | 40.7% | 99.1% | 101% | 89.4% | 87.6% | 98.8% | 105% | 81.9% | 103% |
| COc1ccc(-c2nn(-c3ccc(S(C)(=O)=O)cc3)cc2/C=N/O)cc1 | 103% | 106% | 127% | 105% | 106% | 102% | 98.7% | 96.6% | 102% | 96.1% |
| Oc1cccc2ccc(-c3nnc(SCc4ccc(O)c5ncccc45)o3)nc12 | 8.78% (active) | 56.8% | 34.3% | 12.9% | 13.3% | 9.67% (active) | -63.7% (active) | 9.35% (active) | 8.81% (active) | 35.2% |
| COc1ccc(S(=O)(=O)NCCCNc2nccc(-c3[nH]c(-c4ccccc4)nc3-c3ccc(Cl)c(O)c3)n2)cc1 | 93.7% | 73.8% | 108% | 105% | 83.3% | 66.4% | 56.9% | 18.1% | 56.9% | 23.5% |
| O=C(NNc1nc2cc(F)ccc2n2c(CO)ccc12)c1cnccn1 | 22.9% | 22% | 42.9% | 21.8% | 16.5% | 23.6% | 6.38% (active) | -14.8% (active) | 1.5% (active) | 25.1% |
| COc1cc(-c2nn(C(C)(C)C)cc2-c2ccnc(NCCCNS(=O)(=O)c3ccc(F)cc3)n2)ccc1Cl | 59.7% | 73.2% | 48.1% | 92.9% | 89.3% | 51.5% | 85% | 72.2% | 74.8% | 89.8% |
| CCc1nn2c(C)cc(C)nc2c1Cc1ccc(/C=C/CN2CCN(CCOCCOCCN3CCN(C/C=C/c4ccc(Cc5c(CC)nn6c(C)cc(C)nc56)cc4)CC3)CC2)cc1 | -81.1% (active) | -35.8% (active) | 99% | 17.7% | -47% (active) | 24.8% | -97.5% (active) | -86.4% (active) | -88.4% (active) | -88.9% (active) |
| CC(C)(C)c1ccc(C(=O)Nc2sc3c(c2C(N)=O)CCC(O)C3)cc1 (stereo not given) | 6.55% (active) | 2.76% (active) | 98.1% | 64.9% | 54% | 54.1% | 38.5% | 39.4% | -70% (active) | 49.3% |
| COc1cc2nc(Cl)nc(Nc3cccc(C4=Nc5c(N)nc(N)nc5NC(c5ccc(Br)cc5)C4)c3)c2cc1OC (stereo not given) | 7.34% (active) | 19.8% | 84.3% | 28.7% | -46.5% (active) | 64.7% | 75.5% | 107% | 27.6% | 99.1% |
| ClC(Cl)c1nc(-c2ccco2)n2nc(-c3ccccc3)cc2n1 | 12.8% | 0.803% (active) | 88.5% | 8.35% (active) | -0.0523% (active) | 1.66% (active) | 98.1% | 40.7% | 98.2% | 12.4% |
| C[C@H](CCC(=O)NCc1ccc(C(=O)Nc2ccccc2N)cc1)[C@H]1CC[C@H]2[C@@H]3[C@@H](O)C[C@@H]4C[C@H](O)CC[C@]4(C)[C@H]3CC[C@]12C | 88.3% | 48.1% | 91.5% | 73.1% | 64.3% | 42.4% | 63.3% | 36.7% | 59.6% | 63.6% |
| NC(N)=Nc1ccc(Nc2cccc(Oc3ccc(Cl)c(C(F)(F)F)c3)c2)cn1 | 42% | 18.9% | 52.7% | 24.3% | -68.8% (active) | -55.8% (active) | 28.3% | 45.6% | -97.2% (active) | 60.7% |
| C=CCn1c(SCC(=O)Nc2ccc(C(=O)/C=C/c3ccc(C)cc3)cc2)nnc1-c1c[nH]c2ccccc12 | 71.5% | 101% | 97.4% | 87.5% | 92.2% | 66.5% | 69.2% | 67.9% | 20.9% | 96% |
| CC(Nc1c(C#N)cnc2ccc(-c3cnc(N)nc3)cc12)c1ccccc1 (stereo not given) | 9.92% (active) | 17.4% | 18.9% | 20.4% | 21% | 10.8% | -67.3% (active) | 3.27% (active) | 4.6% (active) | 17.9% |
| NS(=O)(=O)c1ccc(-n2cc(CN3CCNCC3)nn2)cc1 | 104% | 109% | 92.1% | 102% | 105% | 102% | 100% | 99% | 107% | 111% |
| CCNC(=O)N1CCc2cc(OC)c(OCCc3ccc(OC)nc3)cc2C1c1ccc(C)cc1C (stereo not given) | 6.9% (active) | 1.6% (active) | 45.8% | 25.7% | 11.1% | 26.8% | -31.6% (active) | 25.6% | 3.95% (active) | 41.5% |
| COc1c(N2CC3CCCNC3C2)c(F)cc2c(=O)c(C(=O)N/N=C/c3ccc(F)cc3)cn(C3CC3)c12 (stereo not given) | 45.9% | 45.9% | 83.6% | 99.5% | 81.4% | 76.4% | 82.7% | 80.2% | 46.1% | 81% |
| O=C(Nc1ccc2c(ccn2Cc2ccccn2)c1)c1ccnnc1 | 111% | 103% | 56% | 102% | 108% | 91.4% | 98.9% | 86.3% | 101% | 108% |
| Nn1c(N/N=C/c2nc3ccccc3s2)n[nH]c1=S | 122% | 112% | 51.5% | 104% | 113% | 97.8% | 100% | 92.1% | 102% | 114% |
| CCCn1cnc2c(c1=N)C(c1ccc(F)cc1)c1sc3c(CC)cccc3c1O2 (stereo not given) | 12.6% | 9.3% (active) | 14.8% | 15.3% | 18.5% | 24% | -12.2% (active) | 14% | 5.54% (active) | 40.4% |
| O=C(Nc1nonc1-c1ccccc1)c1ccc(C(F)(F)F)cc1 | 80.6% | 103% | 104% | 62% | 70.1% | 71.7% | 65.6% | 56% | -46.7% (active) | 77.5% |
| CCN1CCN(C(=O)[C@]23CCC(C)(C)C[C@H]2C2=CC[C@@H]4[C@@]5(C)Cc6c([nH]c7ccccc67)C(C)(C)[C@@H]5CC[C@@]4(C)[C@]2(C)CC3)CC1 | 79.6% | 88.3% | 87.3% | 91.9% | 83.1% | 75.3% | 97.3% | 94.8% | 76% | 95.5% |
| Cc1cc(S(=O)(=O)N(C)C)cc(NCC(=O)NC(=O)NCC(C)C)c1C | 110% | 114% | 45% | 105% | 108% | 101% | 96.5% | 91.8% | 96.4% | 102% |
